Test results taken from PubChem BioAssay (Tox21).
“And” between values parts separate entries of the source, which are not always exact repeats. Equal entries are not always repeated. Inconclusive results are not listed. Some structures have more than one record in an assay (separate samples or runs), and their calls can disagree. The source made the active and inactive calls. Calls come from the whole dose curve; as a rule, active = well fitted curve in the direction sought with a large enough effect in the repeat runs; inconclusive = weak or mixed curves; inactive = no such curve, though single readings can be large; an effect the other way counts as inactive or inconclusive.

Assays:
[1] = A CellTox Green Cytotoxicity Assay to monitor cytotoxicity in HEK293 cells - 40 hour (AID 1224871); note: nearly all actives have a fitted effect of over 45% in size; note: potency is the fitted concentration of half-maximal effect
Summary of the method: (§1)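 Dead-cell fluorescence measured kinetically: asymmetric cyanine dye, HEK293, 600 cells/well, 5 h settle, 23 nL cpd/DMSO, 37 C, reads 0–40 h every 8 h.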

[2] = qHTS RealTime-Glo MT Cell Viability Assay in HEK293 cells - 16 hour (AID 1224872); note: nearly all actives have a fitted effect of over 50% in size; note: potency is the fitted concentration of half-maximal effect; for activity change, negative = cytotoxicity: top concentration of the series differs between compounds
Summary of the method: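 Tox21 10K qHTS, HEK293, 600 cells/well, RealTime-Glo reagent co-dispensed with cells; 5 h preincubation, compound by pintool, 37 C, luminescence at 0–40 h.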

[3] = qHTS RealTime-Glo MT Cell Viability Assay in HEK293 cells - 40 hour (AID 1224874); settings: RealTime-Glo luminescence; max response: stronger effect = lower value; note: nearly all actives have a fitted effect of over 50% in size; note: potency is the fitted concentration of half-maximal effect
Summary of the method: (§2)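 600 HEK293 cells per well, dispensed already mixed with RealTime-Glo MT reagents. Compound dosing came 5 h later. The same wells were read for luminescence at 0, 8, 16, 24, 32 and 40 h of exposure at 37 C.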

[4] = A CellTox Green Cytotoxicity Assay to monitor cytotoxicity in HEK293 cells - 24 hour (AID 1224875); note: nearly all actives have a fitted effect of over 45% in size; note: potency is the fitted concentration of half-maximal effect; for activity change: series mostly up to about 77 µM
Summary of the method: as §1

[5] = A CellTox Green Cytotoxicity Assay to monitor cytotoxicity in HepG2 cells - 16 hour (AID 1224876); note: nearly all actives have a fitted effect of over 45% in size; note: potency is the fitted concentration of half-maximal effect
Summary of the method: (§3)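 First, HepG2 cells (600/well) mixed with reagent were plated; second, after 5 h at 37 C they received compounds via pintool; third, fluorescence was measured at 0 h through 40 h at 8 h intervals.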

[6] = qHTS RealTime-Glo MT Cell Viability Assay in HepG2 cells - 32 hour (AID 1224877); note: nearly all actives have a fitted effect of over 55% in size; note: potency is the fitted concentration of half-maximal effect
Summary of the method: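 Cells + NanoLuc/prosubstrate dispensed (600 cells/well) → 5 h at 37 C/5% CO2 → compounds in DMSO transferred → 40 h incubation at 37 C, luminescence read at 0, 8, 16, 24, 32, 40 h.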

[7] = A CellTox Green Cytotoxicity Assay to monitor cytotoxicity in HepG2 cells - 24 hour (AID 1224878); note: nearly all actives have a fitted effect of over 45% in size; note: potency is the fitted concentration of half-maximal effect
Summary of the method: as §3

[8] = qHTS RealTime-Glo MT Cell Viability Assay in HEK293 cells - 0 hour (AID 1224880)
Summary of the method: as §2

[9] = A CellTox Green Cytotoxicity Assay to monitor cytotoxicity in HepG2 cells - 40 hour (AID 1224879); note: nearly all actives have a fitted effect of over 40% in size; note: potency is the fitted concentration of half-maximal effect
Summary of the method: as §3

[10] = qHTS RealTime-Glo MT Cell Viability Assay in HepG2 cells - 8 hour (AID 1224873); note: nearly all actives have a fitted effect of over 55% in size
Summary of the method: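 HepG2 cells (600/well) mixed with RealTime-Glo MT reagent, settled 5 h at 37 C/5% CO2 before compound addition. Nonlytic NanoLuc luminescence from viable-cell prosubstrate reduction read repeatedly during 40 h treatment at 37 C.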
% is set by controls: 0 for no effect and ±100 for the full control effect.

[O-][n+]1ccccc1SSc1cccc[n+]1[O-]
active: Potency [1] 1.31 µM | Potency [2] 1.31 µM | Potency [3] 1.17 µM | Potency [4] 4.65 µM | Potency [5] 9.28 µM | Potency [6] 0.165 µM | Potency [7] 1.47 µM
inactive: activity change, negative = cytotoxicity [8] -7.04% [at 15.8 µM]

CC[C@H]1O[C@]2(CC[C@@H]1C)C[C@@H]1C[C@@H](C/C=C(\C)C[C@@H](C)/C=C/C=C3\CO[C@@H]4[C@H](O)C(C)=C[C@@H](C(=O)O1)[C@]34O)O2
inactive: Potency [8]
active: Potency [1] 43.3 µM | Potency [2] 38.5 µM | Potency [3] 24.3 µM | Potency [4] 48.5 µM | Potency [5] 48.5 µM | Potency [6] 43.3 µM | Potency [9] 27.3 µM

CC[C@@]1(O)C(=O)OCc2c1cc1n(c2=O)Cc2cc3c(CN(C)C)c(O)ccc3nc2-1
active: Potency [1] 21.3 µM | Potency [3] 0.0756 µM | Potency [4] 23.9 µM | Potency [5] 21.3 µM | Potency [7] 10.7 µM | Potency [9] 7.56 µM
inactive: Potency [10] | Potency [8]

CCN1/C(=C/C=C/c2sc3ccccc3[n+]2CC)Sc2ccccc21
active: Potency [1] 9.28 µM | Potency [2] 1.04 µM | Potency [3] 0.0585 µM | Potency [7] 1.85 µM | Potency [9] 1.17 µM
inactive: cytotoxicity increase [5] -2.11% [at 15.8 µM] | activity change, negative = cytotoxicity [8] -8.36% [at 15.8 µM]

Nc1nc2ccccc2n1Cc1ccc(F)cc1
inactive: Potency [1] | Potency [10] | Potency [4] | Potency [5] | Potency [6]

OCCN(CCO)c1nc(N2CCCCC2)c2nc(N(CCO)CCO)nc(N3CCCCC3)c2n1
inactive: Potency [10] | Potency [6] | Potency [8]
active: Potency [1] 19 µM | Potency [3] 26.8 µM | Potency [4] 21.3 µM | Potency [5] 23.9 µM | Potency [7] 23.9 µM | Potency [9] 23.9 µM

O=C(Nc1cccc([N+](=O)[O-])c1)c1cc2ccccc2cc1O
inactive: Potency [1] | Potency [10] | Potency [4] | Potency [5] | Potency [6] | Potency [7] | Potency [9] | Potency [8]

Nc1ccc2c3c(cccc13)-c1ccccc1-2
active: Potency [1] 39.3 µM | Potency [2] 24.8 µM | Potency [3] 27.8 µM | Potency [4] 44.1 µM | Potency [5] 39.3 µM | Potency [7] 44.1 µM
inactive: Potency [6] | Potency [8]

CCOC(=O)c1nc(C(Cl)(Cl)Cl)n(-c2ccc(Cl)cc2Cl)n1
inactive: Potency [1] | Potency [2] | max response [3] -11.5% | Potency [4] | Potency [5] | Potency [7] | Potency [8]

O=C(OC[C@H]1O[C@@H](OC(=O)c2cc(O)c(O)c(OC(=O)c3cc(O)c(O)c(O)c3)c2)[C@H](OC(=O)c2cc(O)c(O)c(OC(=O)c3cc(O)c(O)c(O)c3)c2)[C@@H](OC(=O)c2cc(O)c(O)c(OC(=O)c3cc(O)c(O)c(O)c3)c2)[C@@H]1OC(=O)c1cc(O)c(O)c(OC(=O)c2cc(O)c(O)c(O)c2)c1)c1cc(O)c(O)c(OC(=O)c2cc(O)c(O)c(O)c2)c1
inactive: cytotoxicity increase [1] -40.6% [at 15.8 µM] | activity change, negative = cytotoxicity [2] -9.99% [at 15.8 µM] | activity change [4] -38.6% [at 15.8 µM, stronger effect = higher value] | cytotoxicity increase [5] -47.1% [at 15.8 µM] | cytotoxicity [7] -52.4% [at 15.8 µM] | cytotoxicity increase [9] -56% [at 15.8 µM] | activity change, negative = cytotoxicity [8] -3.48% [at 15.8 µM]

C[C@@H]1C[C@H]2[C@@H]3CCC4=CC(=O)C=C[C@]4(C)[C@@]3(Cl)[C@@H](O)C[C@]2(C)[C@@]1(OC(=O)c1ccco1)C(=O)CCl
inactive: Potency [1] | Potency [2] | max response [3] -19.5% | Potency [4] | Potency [5] | Potency [7] | Potency [8]

CCC(Cl)C(Cl)C(Cl)CC(Cl)C(Cl)C(C)Cl (stereo not given)
inactive: Potency [1] | Potency [10] | max response [3] -19.8% | Potency [4] | Potency [5] | Potency [6] | Potency [7] | Potency [9] | Potency [8]

Oc1cccc(-c2c3nc(c(-c4cccc(O)c4)c4ccc([nH]4)c(-c4cccc(O)c4)c4nc(c(-c5cccc(O)c5)c5ccc2[nH]5)CC4)C=C3)c1
active: Potency [2] 23.9 µM
inactive: Potency [1] | Potency [4] | Potency [5] | Potency [6] | Potency [7] | Potency [9]

CCCN(CCC)C(=O)C(CCC(=O)OCCCN1CCN(CCOC(=O)Cc2c(C)n(C(=O)c3ccc(Cl)cc3)c3ccc(OC)cc23)CC1)NC(=O)c1ccccc1 (stereo not given)
inactive: Potency [1] | Potency [4]
active: Potency [2] 21.3 µM | Potency [5] 23.9 µM | Potency [7] 23.9 µM

CCOc1nc2cccc(C(=O)OC(C)OC(=O)OC3CCCCC3)c2n1Cc1ccc(-c2ccccc2-c2nn[nH]n2)cc1 (stereo not given)
active: Potency [1] 30.9 µM | Potency [2] 11 µM | Potency [4] 34.6 µM | Potency [7] 43.6 µM | Potency [9] 43.6 µM

O=C1Cc2cc(CCN3CCN(c4nsc5ccccc45)CC3)c(Cl)cc2N1
active: Potency [1] 26.8 µM | Potency [2] 23.9 µM
inactive: Potency [8]

Oc1ccc(Cl)cc1Sc1cc(Cl)ccc1O
active: Potency [2] 21.8 µM | Potency [3] 19.5 µM and 23.9 µM | Potency [7] 43.6 µM | Potency [9] 48.9 µM and 26.8 µM
38.8 µM (active) and inactive: Potency [1]
inactive: Potency [5]

CCCCCCCCS(=O)C(C)Cc1ccc2c(c1)OCO2 (stereo not given)
inactive: Potency [1] | Potency [10] | Potency [4] | Potency [5] | Potency [6] | Potency [7] | Potency [9] | Potency [8]
